Each structure is given as a SMILES string. Results filed as inconclusive are left out. Calls of active or inactive are those of the source. Calls come from the whole dose curve; as a rule, active = well fitted curve in either direction with a large enough effect (not every such curve was filed as active); inconclusive = small, poorly fitted or top-dose-only effect, or another doubt; inactive = flat fitted curve, though single readings scatter.

Experimental findings from PubChem BioAssay (NCATS) are described below.
% is set by controls: 0 for no effect and ±100 for the full control effect.

The first experiment can be described thus: AP1 Signaling Pathway (AID 357). As to conditions: ME-180 (cervical carcinoma) AP-1-bla reporter, EGF-induced, beta-lactamase ratio, 5 h; at 17.2 µM (top of the series) unless noted. In short, it runs like this:
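ME-180 cells with beta-lactamase reporter under AP-1 response element, stimulated with EC50 EGF; compounds tested in titration series, 5 h at 37 °C. CCF4 substrate added 2.5 h at room temperature; 460/530 nm emission ratio gave %activity and AC50.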
For `COc1ccc(-c2nnc3sc(COc4ccccc4)nn23)cc1`, the activity change, negative = inhibition was -22.1% (inactive).
Take `CCOc1ccc(S(=O)(=O)N(C)C)cc1-c1nc2c(C(C)(C)C)nn(C)c2c(=O)[nH]1`: the activity change, negative = inhibition was 5.08% (inactive).
For the compound `Cc1cn2c(-c3ccncc3)nnc2s1`, the activity change, negative = inhibition was -4.06% (inactive).
Turning to `COc1ccccc1N1CCN(CCOc2c(OC)cccc2OC)CC1`, the activity change, negative = inhibition was 12.4% (inactive).
On the same count and under the same terms, as for `COc1ccc(/C(O)=C2\C(=O)C(=O)N(CCN3CCOCC3)C2c2ccccc2OC)cc1` (stereo not given), the figure is -4.72% (inactive); as for `CCOC(=O)c1[nH]c2ccc(OC)cc2c1NC(=O)CCN1CCCC(C)C1` (stereo not given), -2.35% (inactive).
For `N#CC1(c2ccccc2)CCC(=NO)CC1` (stereo not given), the activity change, negative = inhibition is -5.72% (inactive).
On to `COCCOC(=O)C1=C(C)OC(N)=C(C#N)C1c1ccco1` (stereo not given), for which the activity change, negative = inhibition is 0.22% (inactive).
Regarding `N#CC1(P(=O)(c2ccccc2)c2ccccc2)CC1`, the activity change, negative = inhibition is 0.213% (inactive).
In the case of `COc1ccc(C(=O)Nc2nc(N)n(-c3ccccc3)n2)cc1OC`, the activity change, negative = inhibition was -0.0315% (inactive).
In the case of `CCCCOc1ccccc1P(=O)(O)CP(=O)(c1ccccc1)c1ccccc1`, the activity change, negative = inhibition was -13.5% (inactive).
Turning to `Clc1ccc2[nH]c3c(NCCCN4CCOCC4)ncnc3c2c1`, the activity change, negative = inhibition was 17% (inactive).
With `c1nc(NC2CCCCC2)c2[nH]cnc2n1`, the activity change, negative = inhibition is -4.39% (inactive).
Consider `CCOC(=O)CC(=O)CSc1[nH]c(=O)cc(C)c1C#N`, for which the activity change, negative = inhibition is 8.86% (inactive).
Turning to `CCOC(=O)c1c(C)oc2ccc(OCC(=O)C(C)(C)C)cc12`, the activity change, negative = inhibition was -23.5% (inactive).
Regarding `Cc1cc(C)cc(CC2CC(=O)N(c3cc(C)on3)C2=O)c1` (stereo not given), the activity change, negative = inhibition was -8.62% (inactive).
Regarding `CC(C)Nc1nc(NC(C)C)nc(N(C)n2cnnc2)n1`, the activity change, negative = inhibition was 9.58% (inactive).
Consider `Cn1c(N)c(C#N)c(C#N)c1-c1ccccc1`, for which the activity change, negative = inhibition is -21.2% (inactive).
`c1ccc(-c2nnc(OCCN3CCOCC3)c3ccccc23)cc1`: the activity change, negative = inhibition was -8.82% (inactive).
Take `c1coc(CNc2ncnc3ccccc23)c1`: the activity change, negative = inhibition is -22.1% (inactive).
In the case of `O=C(CCN1CCCCC1)Nc1cccc(Cl)c1`, the activity change, negative = inhibition was 7.3% (inactive).
Consider `CCOC(=O)NC(Nc1sc2c(c1C(N)=O)CCCC2)(C(=O)OCC)C(F)(F)F` (stereo not given), for which the activity change, negative = inhibition is -6.03% (inactive).
Take `COc1cccc(C2CC(c3ccccc3Cl)n3nc(N)nc3N2)c1` (stereo not given): the activity change, negative = inhibition is -5.25% (inactive).
Still for that read-out and setting: as for `COc1ccc(C=NCCCN2CCOCC2)cc1`, the figure is -8.54% (inactive); as for `C=CCc1c(C)c(C#N)c2nc3ccccc3n2c1N1CCN(C)CC1`, -17.1% (inactive).
Take `Cc1ccc(-n2ncc3c(NCCCN4CCCC4=O)ncnc32)c(C)c1`: the activity change, negative = inhibition is -15.8% (inactive).
In the case of `O=C(O)CC(C(=O)OCCOc1ccccc1)N1CCOCC1` (stereo not given), the activity change, negative = inhibition is -4.83% (inactive).
As for `O=C(CCC1CCCC1)N1CCC(N2CCN(c3ccccc3)CC2)CC1`, the activity change, negative = inhibition is -5.6% (inactive).
Consider `c1coc(-c2nnc3sc(C4CCCCC4)nn23)c1`, for which the activity change, negative = inhibition is -14.7% (inactive).
Regarding `CCOc1cccc(-c2nnc3sc(-c4ccco4)nn23)c1`, the activity change, negative = inhibition was -1.16% (inactive).
Same read-out and setting: for `CCC(NC(=O)Nn1cnnc1)(C(F)(F)F)C(F)(F)F` the value was 21.2% (inactive); for `CCOC(=O)c1n[nH]c2ccccc12`, 7.22% (inactive); for `O=C(C(c1ccccc1)N1CCOCC1)N1CCOCC1` (stereo not given), 27.9% (inactive).
As for `CCOC(=O)c1sc(-n2[nH]c(C)cc2=O)nc1C`, the activity change, negative = inhibition is -2.34% (inactive).
On the same count and under the same terms, as for `COc1ccc(C2C=C(c3ccc(Cl)cc3)Nc3nc(NC(C)=O)nn32)cc1` (stereo not given), the figure is -15.6% (inactive).
In the case of `CCCOc1ccc(/C(O)=C2/C(=O)C(=O)N(CCCN3CCOCC3)C2c2ccncc2)cc1` (stereo not given), the activity change, negative = inhibition was -5.76% (inactive).
For `Cn1c(CSc2ncn[nH]2)nc2ccccc21`, the activity change, negative = inhibition was -5.65% (inactive).
With `CCN(CC)CCOC(=O)C1(c2ccc(OC)c(OC)c2)CCCC1`, the activity change, negative = inhibition was 10.4% (inactive).
For the compound `CCOC(=O)c1ccc(CC2S/C(=C(\C#N)C(C)=O)NC2=O)cc1` (stereo not given), the activity change, negative = inhibition is -24.1% (inactive).
As for `C=CCn1c(C2CC(=O)N(c3ccc(C)cc3)C2)nc2ccccc21` (stereo not given), the activity change, negative = inhibition is -0.041% (inactive).

A further experiment can be described thus: NFAT Signaling Pathway (AID 444).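 Note: carbachol stimulus at about its EC50 of 1 µM final.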 Conditions: Jurkat NFAT-bla M1, carbachol, beta-lactamase ratio, 5 h; at 17.2 µM (top of the series) unless noted. The gist of the method:
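Read-out: CCF4 FRET ratio (460 nm/530 nm) after 1 h RT dye loading, used for %activity and AC50 from titration series. Cells: Jurkat NFAT-β-lactamase/M1 line, treated with compound plus 1 uM carbachol for 5 h, 37 °C.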
Take `COc1ccc(-c2nnc3sc(COc4ccccc4)nn23)cc1`: the activity change, negative = inhibition was -15.2% (inactive).
For the compound `CCOc1ccc(S(=O)(=O)N(C)C)cc1-c1nc2c(C(C)(C)C)nn(C)c2c(=O)[nH]1`, the activity change, negative = inhibition was 8.6% (inactive).
In the case of `Cc1cn2c(-c3ccncc3)nnc2s1`, the activity change, negative = inhibition was 1.86% (inactive).
For `COc1ccccc1N1CCN(CCOc2c(OC)cccc2OC)CC1`, the activity change, negative = inhibition is 12.8% (inactive).
For `COc1ccc(/C(O)=C2\C(=O)C(=O)N(CCN3CCOCC3)C2c2ccccc2OC)cc1` (stereo not given), the activity change, negative = inhibition is 15.6% (inactive).
For `CCOC(=O)c1[nH]c2ccc(OC)cc2c1NC(=O)CCN1CCCC(C)C1` (stereo not given), the activity change, negative = inhibition was -82.5% (active).
Turning to `N#CC1(c2ccccc2)CCC(=NO)CC1` (stereo not given), the activity change, negative = inhibition is 8.2% (inactive).
The same measure, in the same setting: for `COCCOC(=O)C1=C(C)OC(N)=C(C#N)C1c1ccco1` (stereo not given) the value was -14.6% (inactive).
`N#CC1(P(=O)(c2ccccc2)c2ccccc2)CC1`: the activity change, negative = inhibition was -2.17% (inactive).
As for `COc1ccc(C(=O)Nc2nc(N)n(-c3ccccc3)n2)cc1OC`, the activity change, negative = inhibition is -1.36% (inactive).
Same read-out and setting: as for `CCCCOc1ccccc1P(=O)(O)CP(=O)(c1ccccc1)c1ccccc1`, the figure is -17% (inactive); as for `Clc1ccc2[nH]c3c(NCCCN4CCOCC4)ncnc3c2c1`, -2.05% (inactive).
On the same count and under the same terms, for `c1nc(NC2CCCCC2)c2[nH]cnc2n1` the value was 2.42% (inactive); for `CCOC(=O)CC(=O)CSc1[nH]c(=O)cc(C)c1C#N`, 2.85% (inactive); for `CCOC(=O)c1c(C)oc2ccc(OCC(=O)C(C)(C)C)cc12`, 2.59% (inactive).
Still for that read-out and setting: for `Cc1cc(C)cc(CC2CC(=O)N(c3cc(C)on3)C2=O)c1` (stereo not given) the value was -3.65% (inactive); for `CC(C)Nc1nc(NC(C)C)nc(N(C)n2cnnc2)n1`, -6.19% (inactive).
Regarding `Cn1c(N)c(C#N)c(C#N)c1-c1ccccc1`, the activity change, negative = inhibition was 4.54% (inactive).
For the compound `c1ccc(-c2nnc(OCCN3CCOCC3)c3ccccc23)cc1`, the activity change, negative = inhibition was 5.5% (inactive).
Turning to `c1coc(CNc2ncnc3ccccc23)c1`, the activity change, negative = inhibition was -14.7% (inactive).
Still for that read-out and setting: as for `O=C(CCN1CCCCC1)Nc1cccc(Cl)c1`, the figure is -23.2% (inactive).
As to `CCOC(=O)NC(Nc1sc2c(c1C(N)=O)CCCC2)(C(=O)OCC)C(F)(F)F` (stereo not given), the activity change, negative = inhibition is -0.536% (inactive).
Same read-out and setting: for `COc1cccc(C2CC(c3ccccc3Cl)n3nc(N)nc3N2)c1` (stereo not given) the value was -4.65% (inactive).
With `COc1ccc(C=NCCCN2CCOCC2)cc1`, the activity change, negative = inhibition was -2.1% (inactive).
In the case of `C=CCc1c(C)c(C#N)c2nc3ccccc3n2c1N1CCN(C)CC1`, the activity change, negative = inhibition was 4.5% (inactive).
For the compound `Cc1ccc(-n2ncc3c(NCCCN4CCCC4=O)ncnc32)c(C)c1`, the activity change, negative = inhibition was 11.5% (inactive).
Consider `O=C(O)CC(C(=O)OCCOc1ccccc1)N1CCOCC1` (stereo not given), for which the activity change, negative = inhibition is -6.82% (inactive).
With `O=C(CCC1CCCC1)N1CCC(N2CCN(c3ccccc3)CC2)CC1`, the activity change, negative = inhibition is -29.5% (inactive).
`c1coc(-c2nnc3sc(C4CCCCC4)nn23)c1`: the activity change, negative = inhibition was -19.5% (inactive).
With `CCOc1cccc(-c2nnc3sc(-c4ccco4)nn23)c1`, the activity change, negative = inhibition was 18.2% (inactive).
Take `CCC(NC(=O)Nn1cnnc1)(C(F)(F)F)C(F)(F)F`: the activity change, negative = inhibition is -0.332% (inactive).
In the case of `CCOC(=O)c1n[nH]c2ccccc12`, the activity change, negative = inhibition is 0.11% (inactive).
Take `O=C(C(c1ccccc1)N1CCOCC1)N1CCOCC1` (stereo not given): the activity change, negative = inhibition is 7.74% (inactive).
`CCOC(=O)c1sc(-n2[nH]c(C)cc2=O)nc1C`: the activity change, negative = inhibition was 8.32% (inactive).
Still for that read-out and setting: for `COc1ccc(C2C=C(c3ccc(Cl)cc3)Nc3nc(NC(C)=O)nn32)cc1` (stereo not given) the value was -13.4% (inactive).
`CCCOc1ccc(/C(O)=C2/C(=O)C(=O)N(CCCN3CCOCC3)C2c2ccncc2)cc1` (stereo not given): the activity change, negative = inhibition is 16.4% (inactive).
On to `Cn1c(CSc2ncn[nH]2)nc2ccccc21`, for which the activity change, negative = inhibition was 3.91% (inactive).
For the compound `CCN(CC)CCOC(=O)C1(c2ccc(OC)c(OC)c2)CCCC1`, the activity change, negative = inhibition is -82.2% (active).
For the compound `CCOC(=O)c1ccc(CC2S/C(=C(\C#N)C(C)=O)NC2=O)cc1` (stereo not given), the activity change, negative = inhibition was 13.3% (inactive).
Regarding `C=CCn1c(C2CC(=O)N(c3ccc(C)cc3)C2)nc2ccccc21` (stereo not given), the activity change, negative = inhibition is 5.1% (inactive).
